# Assay results reported in PubChem BioAssay (NCI).
# Several values for one entry are separate records, joined by “and”; a condition that tells them apart may be missing. Equal entries are not always repeated. This is part of a sample that, as a whole, favours compounds with a hit. Of some 83,000 tested, about 20% had one in any assay.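 The test compound was applied at a single concentration to cells in 96-well plates for 48 hours, and percent growth was recorded.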 Activity calls are given as the source filed them.
# Legend:
# Assay in all cases: NCI-60 one-dose screen, 48 h (100 = growth as untreated, 0 = no growth, -100 = all killed)
# T-47D breast = tested on: T-47D breast
# BT-549 breast = tested on: BT-549 breast
# MDA-MB-435 melanoma = tested on: MDA-MB-435 melanoma
# Method: Growth inhibition of the MDA-MB-435 human Melanoma tumor cell line is measured as a screen for anti-cancer activity. Cells are grown in 96 well plates and exposed to the test compound for 48 hours. Compounds are tested at a single concentration, which is 10^-5 M for most compounds. The reported endpoint is percent growth (GI% or GIPRCNT), where numbers from 0 - 100% represent growth inhibition, and numbers from -100% - 0 represent cell death. For example, a value of 40 represents 60% growth inhibition. A value of 0 means no net growth occurred over the course of the experiment. A value of -40 indicates 40% of cells at the beginning of the experiment died by the end of the experiment. A value of -100 means all cells are dead at the end of the experiment.
# NCI-60 Human Tumor Cell Lines Screen was performed using the standard one-dose NCI protocol, which is described in more detail at https://dtp.cancer.gov/discovery_development/nci-60/default.htm.
# Compounds with GIPRCNT values below 10 were considered active. Activity score was based on GIPRCNT using the following formula: […]
# Score is 0 for GIPRCNT values of 100 or above, 50 for GIPRCNT values of 0, and 100 for GIPRCNT values of -100.
# SW-620 colon = tested on: SW-620 colon
# MCF7 breast = tested on: MCF7 breast
# HCT-116 colon = tested on: HCT-116 colon
# HCC-2998 colon = tested on: HCC-2998 colon
# KM12 colon = tested on: KM12 colon
smiles,measurement,setting,value
COc1ccc2sc3cccc(NCCN(C)C)c3c(=O)c2c1,growth,T-47D breast; 10 µM,70.7% (inactive) and -34.7% (active)
same,growth,BT-549 breast; 10 µM,80.1% (inactive) and 29.6% (inactive)
same,growth,MDA-MB-435 melanoma; 10 µM,31.3% (inactive) and -86.9% (active)
same,growth,SW-620 colon; 10 µM,24.5% (inactive) and -79% (active)
same,growth,MCF7 breast; 10 µM,30.5% (inactive) and -72.8% (active)
same,growth,HCT-116 colon; 10 µM,18.5% (inactive) and -76.2% (active)
same,growth,HCC-2998 colon; 10 µM,28.1% (inactive) and -83% (active)
same,growth,KM12 colon; 10 µM,38.3% (inactive) and -7.99% (active)
CC/C(=C(\c1ccccc1)c1ccc(OCCN(C)C)cc1)c1ccccc1,growth,T-47D breast; 12.5 µM,-18.5% (active)
same,growth,BT-549 breast; 10 µM,69.8% (inactive)
same,growth,BT-549 breast; 12.5 µM,-96% (active)
same,growth,MDA-MB-435 melanoma; 10 µM,37.8% (inactive)
same,growth,MDA-MB-435 melanoma; 12.5 µM,-87.2% (active)
same,growth,SW-620 colon; 10 µM,4.89% (active)
same,growth,SW-620 colon; 12.5 µM,-50.4% (active)
same,growth,MCF7 breast; 10 µM,-10.3% (active)
same,growth,MCF7 breast; 12.5 µM,-61.6% (active)
same,growth,HCT-116 colon; 10 µM,26.2% (inactive)
same,growth,HCT-116 colon; 12.5 µM,-98.1% (active)
same,growth,HCC-2998 colon; 10 µM,16.3% (inactive)
same,growth,HCC-2998 colon; 12.5 µM,-96.2% (active)
same,growth,KM12 colon; 10 µM,25% (inactive)
same,growth,KM12 colon; 12.5 µM,-74.4% (active)
CN(Cc1cnc2nc(N)nc(N)c2n1)c1ccc(C(=O)N[C@@H](CCC(=O)O)C(=O)O)cc1,growth,T-47D breast; 2.5 µM,55.6% (inactive)
same,growth,T-47D breast; 10 µM,46.2% (inactive)
same,growth,BT-549 breast; 2.5 µM,40.9% (inactive)
same,growth,BT-549 breast; 10 µM,46.9% (inactive)
same,growth,MDA-MB-435 melanoma; 2.5 µM,25.7% (inactive)
same,growth,MDA-MB-435 melanoma; 10 µM,27.2% (inactive)
same,growth,SW-620 colon; 2.5 µM,41.9% (inactive)
same,growth,SW-620 colon; 10 µM,35.6% (inactive)
same,growth,MCF7 breast; 2.5 µM,24.4% (inactive)
same,growth,MCF7 breast; 10 µM,17.2% (inactive)
same,growth,HCT-116 colon; 2.5 µM,18.5% (inactive)
same,growth,HCT-116 colon; 10 µM,22.7% (inactive)
same,growth,HCC-2998 colon; 2.5 µM,8.58% (active)
same,growth,HCC-2998 colon; 10 µM,106% (inactive)
same,growth,KM12 colon; 2.5 µM,30.6% (inactive)
same,growth,KM12 colon; 10 µM,31.9% (inactive)
CC[C@@]1(O)C(=O)OCc2c1cc1n(c2=O)Cc2cc3c(CN(C)C)c(O)ccc3nc2-1,growth,T-47D breast; 10 µM,9.96% (active) and 8.7% (active)
same,growth,BT-549 breast; 10 µM,-1.81% (active) and -14.9% (active)
same,growth,MDA-MB-435 melanoma; 10 µM,-44.2% (active) and -55% (active)
same,growth,SW-620 colon; 10 µM,9.23% (active) and 7.32% (active)
same,growth,MCF7 breast; 10 µM,1.58% (active) and 5.19% (active)
same,growth,HCT-116 colon; 10 µM,0.82% (active) and -14.2% (active)
same,growth,HCC-2998 colon; 10 µM,-14.2% (active) and -26.3% (active)
same,growth,KM12 colon; 10 µM,6.1% (active) and -42.5% (active)
